Source: PubChem (National Center for Advancing Translational Sciences (NCATS))
Many of the other results were omitted from the sample, so hits are more common in it than they were.
VDR inh = vitamin D3 receptor (human) inhibition. P11473. VDR-SRC2-3 peptide fluorescence polarization, 2 h. Potency, µM, without a hit: max response, negative = inhibition, hits mostly inhibitors. 0.93% of 400,000 active; also: % is scaled to controls: 0 for no effect and ±100 for the full control effect
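VDR–SRC2-3 interaction, FP format. Cmpds 23 nl via pintool, brief spin, 2 h ambient incubation.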
G9a inh = G9a (human) methyltransferase inhibition. Potency, µM (highest dose often 102 µM), inactives show at the highest dose activity, negative = inhibition, actives largely listed as inhibitors. G9a H3K9 monomethylation, AlphaScreen, 2 h. Q96KQ7. 8.8% of 350,000 active; also: % is scaled to controls: 0 for no effect and ±100 for the full control effect; nearly all actives have a fitted effect of over 75% in size
Target sequence (Q96KQ7 913-1193 limits assumed): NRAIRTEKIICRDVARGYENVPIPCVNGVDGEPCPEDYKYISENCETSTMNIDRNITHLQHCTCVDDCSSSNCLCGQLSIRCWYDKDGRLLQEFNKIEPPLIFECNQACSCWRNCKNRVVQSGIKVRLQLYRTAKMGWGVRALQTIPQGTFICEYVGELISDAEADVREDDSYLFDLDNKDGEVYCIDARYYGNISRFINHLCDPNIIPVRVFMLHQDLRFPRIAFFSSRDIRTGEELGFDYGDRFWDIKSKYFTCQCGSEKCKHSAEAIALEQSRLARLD
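Compounds were preincubated with 20 nM G9a for 15 min, after which biotinylated H3K9 peptide (500 nM) and SAM (20 uM) started a 2 h room-temperature reaction. Monomethylated product was quantified by antibody-based AlphaScreen chemiluminescence.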
ALOX12 inh = blocks human arachidonate 12S-lipoxygenase. P18054. purified 12hLO, xylenol orange hydroperoxide absorbance. Potency, µM (top dose mostly 108 µM), for inactives: top-dose activity change, negative = inhibition, actives largely listed as inhibitors. 1.1% of 580,000 active; also: % is scaled to controls: 0 for no effect and ±100 for the full control effect
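Hydroperoxide product was detected by ferrous iron/xylenol orange as the 573 to 405 nm absorbance ratio. Arachidonic acid at 40 uM (final) was turned over for 30 min at room temperature by 150 nM human 12hLO, pH 7.0 Hepes buffer, after 15 min compound preincubation.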
Sfp PPTase inh = blocks B. subtilis Sfp PPTase activity. Potency, µM, for the others: largest response in the series, negative = inhibition, usual class: inhibitors. Q9F4F7. Biochemical Sfp PPTase activity, qHTS. 3.5% of 310,000 active;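 also: the enzyme is Sfp with the accession as filed and its product quenches rhodamine fluorescence; 0% = enzyme reaction without inhibitor and -100% = no enzyme wells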
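Reaction rates are the 30-min fluorescence difference (ex 525, em 598 nm) in wells containing 15 nM Sfp, 5 uM rhodamine-CoA and 12.5 uM BHQ-2-YbbR at pH 7.6 with 10 mM MgCl2.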
Glioma ERSR ind = induces the endoplasmic reticulum stress response in human glioma cells; U87-MG GRP78 promoter luciferase reporter, 16 h; Potency, µM, without a hit: at the highest dose activation, most hits filed as activators; 0.02% of 420,000 active; also: series mostly up to about 76 µM; % of control where 0% means no effect; nearly all actives have a fitted effect of over 35% in size
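ERSR induction read as luciferase luminescence (Bright-Glo, 10 min at room temperature) in stably transfected human U87-MG glioma cells exposed to compounds for 16 h, using GRP78 as sensor.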
An asterisk follows results filed as active; ? = inconclusive; / = no result shown; [ ] = remark or other dose. Calls follow the shape of the dose curve; as a rule, active = well fitted curve in the direction sought with a large enough effect; inconclusive = small, poorly fitted or top-dose-only effect, or another doubt; inactive = no such curve, though single readings can be large; an effect the other way counts as inactive or inconclusive. Potency is read from the fitted curve at half-maximal effect.

SMILES	VDR inh	G9a inh	ALOX12 inh	Sfp PPTase inh	Glioma ERSR ind
CC(=O)c1ccc(OCc2ccc(C(N)=O)cc2)cc1	/	/	6%	/	/
N#C/C(=C\c1c[nH]c2ccccc12)C(N)=O	-19%	-8%	?	-2%	-13%
Cc1c(O)ccc(C(=O)CN2CCN(c3ccccc3F)CC2)c1O	-8%	?	/	14%	3%
O=C(NCCc1ccc(Cl)cc1)C1CCOCC1	/	/	-27%	/	/
O=C1CCN(S(=O)(=O)c2ccccc2)CCCN(C(=O)c2ccc3ccccc3n2)CCN1	/	/	29%	/	/
CCN1C(=O)CCC2(C(=O)NCCc3c[nH]c4ccccc34)CCCC=C12 (configuration not stated)	/	/	10%	/	/
COc1ccc(C(=O)Nc2ccc3c(c2)CN(Cc2cccc(OC)c2OC)C(=O)CO3)cc1OC	/	/	-3%	/	/
N#Cc1c(NC(=O)c2ccncc2)sc2c1CCC2	16%	11µM*	?	?	3%
CCn1c(O)c(N=NC(=O)CNc2cccc(C)c2)c2ccccc21	10%	-7%[59 µM]	-14%	-5%	3%
CCn1c2ccccc2c2nnc(SCC(=O)NC3CCS(=O)(=O)C3)nc21 (configuration not stated)	-12%	40µM*	-14%	-5%	-3%
O=C(Nc1nc(-c2ccccn2)cs1)c1ccc(-c2ccccc2F)o1	-10%	43%[12.7 µM]	80%	/	32µM*
COc1ccc(OC)c(/C(C)=N/Nc2ccc(C(=O)O)cc2)c1	14%	14µM*	-20%	-5%	-4%
Cc1csc(NC(=O)C(Cc2ccccc2)n2cccc2)n1 (configuration not stated)	-17%	45µM*	-17%[57.4 µM]	-15%	6%
CCc1nc(NCc2ccncc2)c(C#N)c2c1CCCC2	/	/	5%	/	/
COc1cc([C@@H]2C[C@H]3CN(c4ccccc4)C(=O)[C@]34CCCN24)cc(OC)c1OC	0%	/	-3%	-6%	-5%
CCNC(=O)N1c2ccc(OCC)cc2C(C)=CC1(C)C	-6%	45µM*	5%[57.4 µM]	?	0%
Cc1ccc(S(=O)(=O)N2CCOCC2)cc1NC(=O)COC(=O)CNC(=O)c1ccc(C(C)(C)C)cc1	9%	50µM*	-7%	14%	5%
C=CCn1c(=S)[nH]c2sc3c(c2c1=O)CCC3	6%	3.2µM*	?	-11%	-3%
COc1ccc(N2CCN(C(=O)c3cc(-c4cc(OC)ccc4OC)nc4ccccc34)CC2)cc1	13%	25µM*	12%	-1%	-3%
O=S(=O)(Nc1ccc(Cl)nn1)c1ccccc1	-20%	-33%	-10%	24%	-6%
COc1ccc(C2NC(=O)N(CC(=O)N3CCCCCC3)C3=C2C(=O)OC3)cc1 (configuration not stated)	/	/	31%	/	/
CCCCNC(=S)N=Nc1c(O)n(Cc2ccccc2)c2ccccc12	-5%	32µM*	?	?	1%
Cc1c(NC(=O)COC(=O)c2cc(-c3ccc(-c4ccccc4)cc3)nc3ccccc23)c(=O)n(-c2ccccc2)n1C	-15%	1%[59 µM]	-15%	50µM*	-6%
CCC(=O)NC(c1ccc(C)cc1)c1cc([N+](=O)[O-])c2cccnc2c1O (configuration not stated)	-6%	?	11µM*	?	-2%
Cn1c(SCC(=O)N/N=C/C=C\c2ccco2)nc2ccccc21	-23%	/	?	-65%	-11%
SMILES	VDR inh	G9a inh	ALOX12 inh	Sfp PPTase inh	Glioma ERSR ind
Cc1ccc(-c2nc3ccc(C)cn3c2Cc2ccsc2)cc1	/	/	?	/	-2%
Cc1[nH][nH]c(=O)c1C(c1ccc(-c2ccc(Cl)cc2Cl)o1)c1c(C)[nH][nH]c1=O	/	7.1µM*	/	50µM*	/
CCCOc1ccc(Br)cc1/C=C(/C#N)C(=O)OC	/	/	-43%	/	/
Cc1ccc(S(=O)(=O)NNc2nc3ccccc3nc2C(F)(F)F)cc1	?	1.4µM*	?	11µM*	12%
C#CCn1c(/C=C/c2ccc(Cl)cc2)nc2ccccc21	-2%	161%[59 µM]	?	/	-5%
O=C(NCCCOc1cccc(CN2CCCCC2)c1)c1ccc(Cl)c(Cl)c1	8%	10µM*	-26%	-5%	-3%
Cc1cccc(NC(=O)C23CC4CC(CC(Cl)(C4)C2)C3)c1	/	/	6%	/	/
Cc1ccc(-c2csc(N)n2)cc1	-6%	/	-26%	/	8%
COc1ccc(/C(C)=N/NC(=S)NCCc2ccccc2)cc1	-8%	-40%	0%	10%	-2%
COc1ccccc1C(=O)Nc1ccc(-c2nc3cc(C)cc(C)c3o2)cc1	89µM*	31%[59 µM]	?	/	/
COc1cc(NC(=O)c2ccc(N3C(=O)C(C)CS3(=O)=O)cc2)cc(OC)c1OC (configuration not stated)	/	/	23%	/	/
CCOc1ccccc1C1C(C#N)=C(SCC(=O)Nc2ccc(C)cc2)NC2=C1C(=O)CCC2 (configuration not stated)	/	/	-17%	/	/
CCN1/C(=C/c2cccc[n+]2C)Sc2ccc(OC)cc21	-17%	50µM*	29%	-8%	-2%
CCCC(=O)N(c1ccc2oc(=O)sc2c1)S(=O)(=O)c1ccccc1	?	-32%[12.7 µM]	0%	14µM*	-6%
Cc1ccc(-c2nc(-c3ccc(C(C)(C)C)cc3)c(C)s2)cc1	/	/	8%	/	/
Cn1cnc2cc(NCc3ccccc3Cl)ccc21	15%	50µM*	0%	5%	2%
CCN1/C(=C/C(C)=O)Sc2ccc(OC)cc21	?	?	4%	7%	-4%
Cc1onc(C(=O)Nc2sc3c(c2C#N)CCCC3)c1[N+](=O)[O-]	?	45µM*	?	50µM*	?
NCCc1nnc(SCC(=O)c2ccc(Cl)cc2)o1	-25%	?	150%	56µM*	-3%
Cc1ccccc1CN(C)C(=O)CCc1nc2ccccc2s1	/	/	4%	/	/
COc1ccc(C)cc1-n1ccnc1SCC(=O)Nc1nc(C)cs1	/	/	7%	/	/
O=c1oc(-c2cccc([N+](=O)[O-])c2)nc2ccccc12	?	45µM*	0%	-4%	2%
